The campaign covered roughly 39,000 compounds. About 3,300 (8.5%) were called active. The sample holds actives, similar compounds and a random draw of the others, so the mix is not that of the screen.

The subject of this experiment is HepG2. The experiment is described as follows: cytotoxicity call (relative viability < 0.9). The following applies: 10 µM.
Take `CN(C)CC#Cc1ccc([C@@H]2[C@H](CO)N3CCCCN(C(=O)CN(C)C)C[C@@H]23)cc1`: the cytotoxicity call was “inactive”. In the case of `C[C@H](CO)N1C[C@H](C)[C@H](CN(C)S(=O)(=O)c2cccs2)OCCCC[C@H](C)Oc2ccc(NS(=O)(=O)c3ccc(Cl)cc3)cc2C1=O`, the cytotoxicity call is “inactive”. The entry for `Nc1ccn(C2OC(CO)C(O)C2O)c(=O)n1` (configuration not stated) is “inactive”; for `COc1ccc(NC(=O)Nc2cccc3c2O[C@@H](CN(C)C(=O)Nc2ccc(C(F)(F)F)cc2)[C@H](C)CN([C@@H](C)CO)C3=O)cc1` it is “inactive”. Turning to `CCN1C(C)(C)CC(Oc2ccc(C(=O)Nc3ccc(NC(=O)Nc4cc(C(C)(C)C)on4)cc3)nc2)CC1(C)C`, the cytotoxicity call was “active”.

As to `C[C@@H]1CN([C@@H](C)CO)C(=O)c2cccc(NC(=O)c3ccc(-c4nccs4)cc3)c2O[C@@H]1CN(C)Cc1ccc(Cl)c(Cl)c1`, the cytotoxicity call is “active”.

As for `C[C@@H]1CN([C@H](C)CO)C(=O)c2cc(NC(=O)Nc3ccc(C(F)(F)F)cc3)ccc2O[C@@H]1CN(C)Cc1ccc(-c2ccccc2)cc1`, the cytotoxicity call was “active”. The entry for `NCc1cc(-c2ccccc2Cl)on1` is “inactive”; for `C[C@@H](NC(=O)c1ccccc1)C(=O)NN` it is “inactive”. The entry for `C[C@H](CO)N1C[C@H](C)[C@H](CN(C)C(=O)Nc2cccc3ccccc23)Oc2ccc(NC(=O)Nc3ccc(F)cc3)cc2CC1=O` is “inactive”; for `C[C@@H]1CN([C@H](C)CO)C(=O)c2cc(NC(=O)Nc3ccc(F)cc3)ccc2O[C@@H]1CN(C)Cc1ccc(Cl)c(Cl)c1` it is “inactive”. The entry for `C[C@@H]1CCCCO[C@@H](CN(C)Cc2ccc(C(F)(F)F)cc2)[C@@H](C)CN([C@H](C)CO)C(=O)c2cc(NC(=O)Nc3ccccc3)ccc2O1` is “inactive”; for `Cc1ccc(S(=O)(=O)Nc2ccc3c(c2)C(=O)N([C@H](C)CO)C[C@H](C)[C@@H](CN(C)Cc2ccc4c(c2)OCO4)OCCCC[C@H](C)O3)cc1` it is “inactive”.

Regarding `Cc1cccc(S(=O)(=O)N2C[C@H](O)COC[C@@H]3O[C@@H](CC(=O)NCCCN4CCOCC4)CC[C@H]32)c1`, the cytotoxicity call is “inactive”.

In the case of `C[C@@H]1CCCCO[C@H](CN(C)Cc2ccc(Cl)c(Cl)c2)[C@@H](C)CN([C@H](C)CO)C(=O)c2cc(NC(=O)Nc3ccc4c(c3)OCO4)ccc2O1`, the cytotoxicity call was “active”. The entry for `CCCC[C@@H](O)c1ccccc1` is “inactive”. The entry for `Cc1ccc(S(=O)(=O)N(C)C[C@@H]2OCCCC[C@@H](C)Oc3ccc(NS(=O)(=O)c4ccc(F)cc4)cc3C(=O)N([C@@H](C)CO)C[C@@H]2C)cc1` is “inactive”; for `C[C@@H]1CCCCO[C@H](CN(C)CC2CC2)[C@H](C)CN([C@@H](C)CO)C(=O)c2cc(NC(=O)Cc3ccccc3)ccc2O1` it is “inactive”; for `C[C@H](CO)N1C[C@H](C)[C@H](CN(C)CC2CCCCC2)OCCCC[C@H](C)Oc2ccc(NC(=O)Nc3ccc4c(c3)OCO4)cc2C1=O` it is “active”. Consider `C[C@@H]1CN([C@H](C)CO)C(=O)c2cc(NS(C)(=O)=O)ccc2O[C@@H]1CN(C)C(=O)Nc1ccccc1`, for which the cytotoxicity call was “inactive”.

In the case of `CC1=C(C(=O)OCCN(Cc2ccccc2)c2ccccc2)[C@@H](c2cccc([N+](=O)[O-])c2)C(P2(=O)OCC(C)(C)CO2)=C(C)N1.CCO.Cl`, the cytotoxicity call was “inactive”. For the molecule `C[C@@H]1CCCCO[C@H](CN(C)Cc2ccc3c(c2)OCO3)[C@H](C)CN([C@H](C)CO)C(=O)c2cc(NC(=O)c3ccccc3)ccc2O1`, the cytotoxicity call was “inactive”.

With `Cc1nc(-c2ccccc2)cs1`, the cytotoxicity call is “inactive”. The entry for `O=C(NO)c1ccc(C(=O)N/N=C/c2ccc(B(O)O)cc2)cc1` is “inactive”; for `C[C@H]1CN([C@@H](C)CO)C(=O)c2cccc(NC(=O)c3ccc(-c4nccs4)cc3)c2O[C@@H]1CN(C)Cc1ccc(C(=O)Nc2ccccc2N)cc1` it is “inactive”. Take `C[C@@H]1CN([C@H](C)CO)C(=O)c2cc(NS(=O)(=O)c3ccc(F)cc3)ccc2O[C@@H]1CN(C)S(=O)(=O)c1ccc(F)cc1`: the cytotoxicity call was “inactive”. On to `Nc1ccc2cc3ccc(N)cc3nc2c1.O=S(=O)(O)O`, for which the cytotoxicity call is “active”. The entry for `C[C@H]1CCCCO[C@@H](CN(C)Cc2ccc(C(F)(F)F)cc2)[C@@H](C)CN([C@@H](C)CO)C(=O)c2cc(NS(=O)(=O)c3ccccc3)ccc2O1` is “inactive”. The entry for `Cc1ccc(S(=O)(=O)Nc2ccc3c(c2)C(=O)N([C@H](C)CO)C[C@H](C)[C@H](CN(C)S(=O)(=O)c2ccc(Cl)cc2)OCCCC[C@H](C)O3)cc1` is “inactive”. The entry for `C[C@@H]1CN([C@@H](C)CO)C(=O)c2cc(NS(C)(=O)=O)ccc2O[C@H]1CN(C)Cc1ccc(C(F)(F)F)cc1` is “inactive”; for `C[C@H](CO)N1C[C@H](C)[C@H](CN(C)S(=O)(=O)c2ccc(Cl)cc2)Oc2ccc(NC(=O)Nc3ccc(C(F)(F)F)cc3)cc2C1=O` it is “active”; for `C[C@@H]1CN([C@H](C)CO)C(=O)c2cc(NC(=O)Cc3ccccc3)ccc2O[C@@H]1CN(C)C(=O)Nc1cccc2ccccc12` it is “inactive”. Take `C[C@H](CO)N1C[C@H](C)[C@H](CN(C)C(=O)Nc2ccc(F)cc2)OCCCC[C@H](C)Oc2ccc(NC(=O)c3ccccc3)cc2C1=O`: the cytotoxicity call is “inactive”.

Take `C[C@H](CO)N1C[C@H](C)[C@@H](CN(C)Cc2ccc(C(F)(F)F)cc2)Oc2c(NC(=O)Nc3ccccc3)cccc2C1=O`: the cytotoxicity call was “inactive”. On to `C[C@H]1CN([C@@H](C)CO)C(=O)c2cccc(NC(=O)NC3CCCCC3)c2O[C@@H]1CN(C)Cc1ccc(Oc2ccccc2)cc1`, for which the cytotoxicity call is “inactive”. The entry for `CC(C[N+](C)(C)C)OC(N)=O.[Cl-]` (configuration not stated) is “inactive”; for `Cc1ccc(S(=O)(=O)N[C@@H](Cc2ccccc2)C(=O)NCCCn2cc(CN3C(=O)COC[C@H]3c3ccccc3)nn2)cc1` it is “inactive”; for `CCn1nnnc1NCc1cccn1C` it is “inactive”. Turning to `C[C@H](CO)N1C[C@H](C)[C@H](CN(C)Cc2ccc(-c3ccccc3)cc2)Oc2ccc(NC(=O)Nc3ccccc3)cc2CC1=O`, the cytotoxicity call is “active”. On to `CCS(=O)(=O)N(C)C[C@H]1OCc2ccccc2-c2c(n(C)c3ccccc23)C(=O)N([C@H](C)CO)C[C@H]1C`, for which the cytotoxicity call is “inactive”.

Regarding `COc1ccc([Si](C)(C)[C@H]2[C@H](CCO)O[C@@]3(C(=O)N(Cc4ccc(N5C(=O)COc6ccccc65)cc4)c4ccccc43)[C@@H]2C)cc1`, the cytotoxicity call is “active”. For `Cc1noc(C)c1S(=O)(=O)Nc1cccc2c1O[C@@H](CN(C)S(=O)(=O)c1cccs1)[C@@H](C)CN([C@@H](C)CO)C2=O`, the cytotoxicity call is “inactive”.

Consider `C[C@@H]1CCCCO[C@H](CN(C)Cc2ccncc2)[C@H](C)CN([C@@H](C)CO)C(=O)c2cc(NC(=O)NC3CCCCC3)ccc2O1`, for which the cytotoxicity call is “active”. In the case of `C[C@@H]1CCCCO[C@@H](CN(C)C(=O)Nc2ccccc2)[C@H](C)CN([C@H](C)CO)C(=O)c2cc(NC(=O)Nc3ccc(C(F)(F)F)cc3)ccc2O1`, the cytotoxicity call is “inactive”. The entry for `COc1cccc(-c2cn(CC[C@H]3CC[C@@H](NC(=O)CN(C)C)[C@H](CO)O3)nn2)c1` is “inactive”; for `COc1cc(CO)cc(I)c1O[C@H]1C=C(C(=O)NCCO)C[C@@H](NC[C@@H]2CCCO2)[C@@H]1O` it is “inactive”; for `COc1ccc(S(=O)(=O)N(C)C[C@@H]2Oc3ccc(NS(=O)(=O)c4ccc(C)cc4)cc3CC(=O)N([C@H](C)CO)C[C@@H]2C)cc1` it is “inactive”.

`C[C@H]1CN([C@@H](C)CO)C(=O)c2cc(NC(=O)Nc3ccc4c(c3)OCO4)ccc2O[C@H]1CN(C)C(=O)Nc1ccc(C(F)(F)F)cc1`: the cytotoxicity call is “inactive”. In the case of `O=C(C[C@@H]1CC[C@@H]2[C@H](COC[C@H](O)CN2S(=O)(=O)c2ccc(F)cc2)O1)NCc1ccc(Cl)c(Cl)c1`, the cytotoxicity call was “inactive”. Regarding `C[C@@H]1CCCCO[C@H](CN(C)Cc2ccc(C(F)(F)F)cc2)[C@@H](C)CN([C@@H](C)CO)C(=O)c2cc(N(C)C)ccc2O1`, the cytotoxicity call is “inactive”. In the case of `C[C@@H]1CCCCO[C@@H](CN(C)C(=O)C2CCCCC2)[C@H](C)CN([C@@H](C)CO)C(=O)c2cc(NC(=O)c3ccncc3)ccc2O1`, the cytotoxicity call was “inactive”. In the case of `C[C@@H]1CN([C@H](C)CO)C(=O)CCCn2cc(nn2)CO[C@H]1CN(C)S(=O)(=O)c1ccc(Cl)cc1`, the cytotoxicity call is “inactive”. Regarding `CC(C)NC(=O)N(C)C[C@@H]1Oc2ccc(NC(=O)NC3CCCCC3)cc2CC(=O)N([C@H](C)CO)C[C@H]1C`, the cytotoxicity call was “inactive”.

On to `COc1ccc([C@H]2CC=CC[C@H](C)Oc3ccccc3C(=O)N(C)[C@@H](Cc3ccccc3)C(=O)N2)c(OC)c1`, for which the cytotoxicity call is “inactive”. With `CC(=O)c1cc2c(cc1O)OC(C)(C)C=C2`, the cytotoxicity call was “inactive”. `O=C(/C=C/c1ccc(O)c(O)c1)O[C@@H]1C[C@](OC(=O)/C=C/c2ccc(O)c(O)c2)(C(=O)O)C[C@@H](O)[C@H]1O`: the cytotoxicity call was “inactive”.

As for `CCCc1cc(=O)nc(SCC(N)=O)[nH]1`, the cytotoxicity call was “inactive”. With `C[C@@H]1CN([C@H](C)CO)C(=O)Cc2cc(NS(=O)(=O)c3ccc(Cl)cc3)ccc2O[C@@H]1CN(C)C`, the cytotoxicity call was “inactive”. The entry for `C[C@H](CO)N1C[C@H](C)[C@@H](CN(C)Cc2ccc(Cl)c(Cl)c2)Oc2c(NC(=O)CCCCCC(=O)Nc3ccccc3N)cccc2C1=O` is “inactive”; for `CC(C)NC(=O)Nc1ccc2c(c1)C(=O)N([C@H](C)CO)C[C@@H](C)[C@H](CN(C)C(=O)Nc1cccc3ccccc13)OCCCC[C@H](C)O2` it is “inactive”; for `C[S+](CC[C@H](N)C(=O)O)C[C@H]1O[C@@H](n2cnc3c(N)ncnc32)[C@H](O)[C@@H]1O` (some centres not stated) it is “inactive”.

For the molecule `COc1cccc(OCc2ccc(Cn3nc(NC(=O)Nc4c(OC)cccc4OC)c4ccccc43)cc2)c1`, the cytotoxicity call is “inactive”.
